# This is part of a sample that, as a whole, favours compounds with a hit. Of some 83,000 tested, about 20% had one in any assay.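 Cells were grown in 96-well plates and exposed to the test compound at a single concentration for 48 hours; results are reported as percent growth, with values below 10 considered active.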 Unmarked numbers belong to inactive results. Calls of active or inactive are those of the source.
# Test system: SNB-19 CNS
# Test: NCI-60 one-dose screen, 48 h (100 = growth as untreated, 0 = no growth, -100 = all killed)
# Settings: 10 µM unless noted
row,Compound,growth
1,CCCCC1COc2cccc3c(SCC(=O)N(C)c4cccc(Cl)c4)cc[n+]1c23 (stereo unspecified),98.7%
2,COc1ccc(-c2c(N)n[nH]c2-c2ccccc2O)cc1OC,89.1%
3,CCOC(=O)c1sc(-c2ccc(OS(=O)(=O)c3ccc(C(C)(C)C)cc3)c(C=O)c2)nc1C,29.7%
4,Cc1nc(Nc2ccc(NC(=S)Nc3ccccc3)cc2)nc2nc(Nc3ccc(S(=O)(=O)O)cc3)[nH]c(=O)c12,96.2%
5,COc1ccc(/C=C2\COc3ccc(O)cc3C2=O)c(OC)c1,55.3%
6,COc1ccc(/C(C)=C(\c2ccc(Cl)cc2)c2ccc(OCCCN(C)C)cc2)cc1F,67%
7,Cc1nc(Nc2ccc(NC(=S)Nc3ccccc3)cc2)c2ccccc2n1,105%
8,C=C1C(=O)O[C@H]2[C@H]1CC/C(COC(=O)/C=C\C(=O)NCc1ccc(Cn3c(=O)sn(-c4ccc(OC)cc4)c3=O)cc1)=C\CC[C@@]1(C)O[C@@H]21,7.17% (active)
9,CN(C)CCn1cc(-c2ccc3c(Nc4ccc(CC(=O)Nc5cccc(F)c5)cc4)ncnc3c2)cn1,-60% [30 µM] (active)
10,COc1cc(/C=C/c2nc(Nc3ccc(S(=O)(=O)Nc4cc(C)on4)cc3)c3ccccc3n2)ccc1O,64.3%
11,COc1ccc(/C(C)=C(\c2ccc(Cl)cc2)c2ccc(OCCN3CCCC3)cc2)cc1F,42.8%
12,Cc1nc(Nc2ccc(S(=O)(=O)Nc3cc(C)on3)cc2)c2ccccc2n1,110%
13,COc1ccc(OC)c(/C=C2\COc3ccc(O)cc3C2=O)c1,84.5%
14,CCN(CC)CCOc1ccc(/C(=C(\C)c2ccc(F)c(OC)c2)c2ccc(Cl)cc2)cc1,8.37% (active)
15,O[C@H]1CO[C@H]2[C@@H]1OC[C@@H]2Oc1ccc(Nc2ccnc(Nc3ccc(O[C@H]4CO[C@H]5[C@@H]4OC[C@@H]5O)c(Cl)c3)n2)cc1Cl,7.59% (active)
16,CC(=O)Nc1ccc(-c2cc3c(NCc4ccc(F)cc4)ncnc3s2)cc1,57.8%

row,Compound,growth
1,C/C(Cc1ccc(Cl)cc1)=C(/c1ccc(Cl)cc1)c1ccc(OCCN(C)C)cc1,69.4%
2,C=C1C(=O)O[C@H]2[C@H]1CC/C(COC(=O)/C=C\C(=O)NCc1ccc(Cn3c(=O)sn(CCCC)c3=O)cc1)=C\CC[C@@]1(C)O[C@@H]21,20.5%
3,Cc1nc(Nc2cccc(NC(=O)Nc3ccc(Cl)cc3)c2)c2ccccc2n1,99.9%
4,COc1ccc(/C=C2\COc3ccc(O)c(O)c3C2=O)c(OC)c1,76%
5,CCN(CC)CCOc1ccc(/C(=C(\C)c2ccc(OC)c(F)c2)c2ccc(Cl)cc2)cc1,91.8%
6,C=C1C(=O)O[C@H]2[C@H]1CC/C(COC(=O)/C=C\C(=O)NCc1ccc(Cn3c(=O)sn(-c4ccc(C#N)cc4)c3=O)cc1)=C\CC[C@@]1(C)O[C@@H]21,-65% (active)
7,CN(C)CCN1C(=O)c2cccc3c(-c4ccc(-c5nc6c7ccccc7c7ccccc7c6[nH]5)cc4)ccc(c23)C1=O,110%
8,c1ccc([P+](CCCc2n(Cc3ccc4ccccc4c3)c3ccccc3[n+]2Cc2ccc3ccccc3c2)(c2ccccc2)c2ccccc2)cc1,38.5%
9,CCCCS(=O)(=O)Oc1ccc(-c2nc(C)c(C(=O)OCC)s2)cc1C=O,53.8%
10,CCCCN(Cc1ccc(C(=O)NO)cc1)C(=O)Nc1ccc(OCCCCCCCCCn2cc(CCCCC(=O)N[C@H](C(=O)N3C[C@H](O)C[C@H]3C(=O)NCc3ccc(-c4scnc4C)cc3)C(C)(C)C)nn2)cc1,29.5%
11,COc1ccc(/C(C)=C(\c2ccc(Cl)cc2)c2ccc(OCCN3CCCCCC3)cc2)cc1F,65.9%
12,C=C1C(=O)O[C@H]2[C@H]1CC/C(COC(=O)/C=C\C(=O)NCc1ccc(Cn3c(=O)sn(-c4ccc(Cl)cc4)c3=O)cc1)=C\CC[C@@]1(C)O[C@@H]21,-8.33% (active)
13,O[C@H]1CO[C@H]2[C@@H]1OC[C@@H]2Oc1ccc(Nc2nc(Nc3ccc(F)c(Cl)c3)ncc2F)cc1Cl,103%
14,O=C(CCc1nc(-c2cccc(Cl)c2)no1)Nc1ccccn1,97.6%
15,COc1ccc(Cn2cnc3cc(C(=O)Nc4cccc5ccccc45)ccc32)c(OC)c1,21.5% [30 µM]

# From PubChem BioAssay (NCI)
